Several values for one entry are separate records, joined by “and”; a condition that tells them apart may be missing. Equal values may be shown once. Records with an inconclusive call do not appear. Activity calls are given as the source filed them. Calls come from the whole dose curve; as a rule, active = well fitted inhibition curve with a large enough effect in the signal ratio, with a control signal flat (not every such curve was filed as active); inconclusive = small, poorly fitted or top-dose-only effect, or effect the other way, or a change in a side signal; inactive = flat fitted curve, though single readings scatter; the % refers to the signal ratio.
% is set by controls: 0 for no effect and ±100 for the full control effect.

Sequence of Thyroid hormone receptor beta (Homo sapiens) (P10828 whole entry, looked up): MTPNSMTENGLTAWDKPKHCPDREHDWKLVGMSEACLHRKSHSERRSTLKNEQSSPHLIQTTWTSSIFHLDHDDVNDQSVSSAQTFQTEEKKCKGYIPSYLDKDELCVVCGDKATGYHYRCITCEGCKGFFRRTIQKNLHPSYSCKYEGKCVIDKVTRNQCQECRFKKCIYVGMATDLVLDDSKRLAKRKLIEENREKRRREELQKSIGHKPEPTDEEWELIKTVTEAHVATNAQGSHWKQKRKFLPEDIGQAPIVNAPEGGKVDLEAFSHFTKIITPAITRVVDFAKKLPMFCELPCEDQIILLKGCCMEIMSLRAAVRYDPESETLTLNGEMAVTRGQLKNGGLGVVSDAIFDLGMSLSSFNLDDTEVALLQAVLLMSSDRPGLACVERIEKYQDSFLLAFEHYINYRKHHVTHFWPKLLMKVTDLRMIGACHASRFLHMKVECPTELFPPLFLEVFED

This assay addresses Thyroid hormone receptor beta (Homo sapiens) (UniProt P10828). As to the kind of experiment: qHTS assay for small molecule antagonists of thyroid hormone receptor beta signaling (AID 588547).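 Note: cells stimulated with 0.4 nM T3 agonist during compound exposure; series mostly up to about 77 µM.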 The conditions noted are these: TR-UAS-bla HEK293, beta-lactamase ratio, antagonist mode, 18 h. An excerpt:
NIH Chemical Genomics Center [NCGC] U.S. Environmental Protection Agency [EPA] National Institutes of Environmental Health Sciences [NIEHS] National Toxicology Program [NTP] NCGC Assay Overview Thyroid hormone receptor (TR) belongs to nuclear hormone receptor superfamily. There are two subtypes for TR: TR-alpha and TR-beta. TR-beta plays a major role in regulating plasma cholesterol levels and it mediates the biological activities of thyroid hormone. Screening environmental chemicals on TR-beta signaling will provide important information for the mechanism of compound action.
NCGC Assay Protocol Summary Using a beta-lactamase reporter-gene under control of the TR response element, a cell-based assay [GeneBLAzer TR-UAS-bla-GripTite assay developed by Invitrogen] was used to measure TR-beta signaling in antagonist mode. TR-UAS-bla-GripTite HEK 293 cells were used with assay medium containing 2% charcoal/dextran FBS, 0.1 mM NEAA and 1 mM sodium pyruvate. The assay was performed in clear bottom black Greiner 1536-well plates. Library compounds were measured for their ability to inhibit the reporter gene activity. Compounds were screened in a titration series in 1536-well format. The fluorescence intensity (405 nm excitation, 460/530 nm emission) was measured using an EnVision plate reader. […] Concentration-response titration points for each compound were fitted to the Hill equation yielding concentrations of half-maximal inhibition (IC50) and maximal response (efficacy) values. qHTS protocol for TR-beta beta-lactamase assay in antagonist mode [Step] [Parameter] [Value] [Description] 1. Reagent; 5 uL; 2500 cells/well 2. Incubation; 37 C for 4 hrs 3. Compounds; 23 nL; 0.59 nM to 92 uM 4. Controls (DMSO); 23 nL 5. Agonist (Stimulator); 1uL; T3 at 0.4nM (final) concentrations 6. Incubation; 37 C for 18 hrs 7. Detection reagent; 1 uL of CCF4-dye 8. Incubation; RT for 2 hrs 9. Detection; Fluorescence; Envision plate reader
In general terms: In qHTS, concentration-response curves come from the screen itself.
`Cc1ccc2c(C)cccc2c1`: the activity change % (negative = inhibition) is 8.64% (inactive).
On to `COC(C)(C)C`, for which the activity change % (negative = inhibition) was -17.3% (inactive).
`COP(=S)(OC)SCn1nnc2ccccc2c1=O`: the activity change % (negative = inhibition) was 7.85% (inactive).
Regarding `Cc1cc(C)cc(OP(=O)(Oc2cc(C)cc(C)c2)Oc2cc(C)cc(C)c2)c1`, the activity change % (negative = inhibition) was 2.87% (inactive).
As for `CCCBr`, the activity change % (negative = inhibition) was 3.13% (inactive).
With `CC(C)(Cl)[N+](=O)[O-]`, the activity change % (negative = inhibition) was 9.2% (inactive).
As for `C/C=C/CC#N`, the activity change % (negative = inhibition) was 15.6% (inactive).
Regarding `C=CCCl`, the activity change % (negative = inhibition) is -1.64% (inactive).
As for `ClCC(Br)CBr` (stereo not given), the activity change % (negative = inhibition) is 6.39% (inactive).
The same measure for `C=CC(=O)OCCO`: 12.5% (inactive); for `CCCCCc1cc(O)cc(O)c1`: -2.41% (inactive).
The same measure for `CC(=O)NNc1ccccc1`: -1.14% (inactive); for `CC(Cl)(Cl)Cl`: 0.316% (inactive) and -7.15% (inactive).
For the compound `Nc1ccc([N+](=O)[O-])cc1N`, the activity change % (negative = inhibition) is 8.39% (inactive) and -11.3% (inactive).
On to `CN1CSC(=S)N(C)C1`, for which the activity change % (negative = inhibition) is 21.7% (inactive) and -19% (inactive).
The same measure for `Oc1ccc(Cl)c(Cl)c1Cl`: 14.5% (inactive).
For the compound `OC[P+](CO)(CO)CO`, the activity change % (negative = inhibition) was -18.1% (inactive) and -15.5% (inactive).
On to `Cc1cnc[nH]1`, for which the activity change % (negative = inhibition) was 8% (inactive).
For `O=C(O)C(Br)Br`, the activity change % (negative = inhibition) was 8.3% (inactive).
For the compound `C=CCc1cc(OC)c2c(c1)OCO2`, the activity change % (negative = inhibition) is 4.98% (inactive).
The same measure for `CCC/C=N/O`: 3.59% (inactive); for `ClCc1ccccc1`: 2.64% (inactive); for `C=CC(=O)OCC(CC)CCCC` (stereo not given): -10.5% (inactive) and 4.22% (inactive).
Turning to `Clc1cc(Cl)c(Cl)c(Cl)c1`, the activity change % (negative = inhibition) was -16.6% (inactive).
To `Cc1ccc([N+](=O)[O-])cc1` belongs 0.221% (inactive); to `CCC(Cl)[N+](=O)[O-]` (stereo not given), -30.2% (inactive); to `CC(C)CC(C)N` (stereo not given), 11.1% (inactive).
As to `CN(C)c1ccccc1`, the activity change % (negative = inhibition) is -1.14% (inactive).
On to `ClCCOCCCl`, for which the activity change % (negative = inhibition) was 0.0195% (inactive).
To `CN(C)c1ccc(N(C)C)cc1` belongs -0.335% (inactive); to `O=[N+]([O-])c1cccc(CCl)c1`, -16.3% (inactive).
For `Clc1ccccc1`, the activity change % (negative = inhibition) was 8.57% (inactive).
For the compound `Nc1ccc(Cl)c(Cl)c1`, the activity change % (negative = inhibition) was 2.33% (inactive).
To `Nc1ccc2ccccc2c1` belongs -16.4% (inactive); to `Clc1cccc(Cl)c1`, 13.8% (inactive); to `O=[N+]([O-])c1cc(Cl)c(Cl)c(Cl)c1`, 3.05% (inactive).
To `C=CC=O` belongs 2.84% (inactive); to `Cc1ccc(N)cc1Cl`, -8.08% (inactive).
The same measure for `O=S(=O)(O)F`: 10% (inactive); for `CCCCC(CC)COC(=O)c1ccc(C(=O)OCC(CC)CCCC)c(C(=O)OCC(CC)CCCC)c1` (stereo not given): 11.5% (inactive).

Values taken from PubChem BioAssay (NCATS).
